Results taken from PubChem BioAssay AID1508601 (ICCB-Longwood Screening Facility, Harvard Medical School, 2020).
The campaign covered roughly 5,700 compounds. About 85 (1%) were called active. No stated cut-off is given here; in the data, active means p53-positive nuclei above about 36% (passing the limit was not always enough); inactive means the rest. The list comes from a sample in which actives are over-represented; it also holds similar structures and randomly drawn compounds.

Experiments:
[1] = nuclear p53 accumulation, HPV+ cells – imaging, p53-positive nuclei imaging, 24 h, 48 h (AID 1508601); details: 24/48 h
[2] = molecular target: Cellular tumor antigen p53 (Homo sapiens) (UniProt P04637); assay: as above; details: 24/48 h, stronger effect = higher value
Chain of Cellular tumor antigen p53 (Homo sapiens) (P04637 whole entry, looked up): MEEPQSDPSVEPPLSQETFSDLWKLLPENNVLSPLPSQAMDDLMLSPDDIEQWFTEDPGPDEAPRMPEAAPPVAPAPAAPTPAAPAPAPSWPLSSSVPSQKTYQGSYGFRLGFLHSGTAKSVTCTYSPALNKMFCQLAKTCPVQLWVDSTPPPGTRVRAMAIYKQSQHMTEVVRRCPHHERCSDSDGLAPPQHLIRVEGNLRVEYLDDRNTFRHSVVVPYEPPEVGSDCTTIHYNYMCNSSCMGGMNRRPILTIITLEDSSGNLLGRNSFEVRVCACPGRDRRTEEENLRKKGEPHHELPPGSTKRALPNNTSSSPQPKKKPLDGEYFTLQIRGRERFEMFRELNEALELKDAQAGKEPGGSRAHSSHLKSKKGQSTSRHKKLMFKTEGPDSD

[3] = measured here: cell number at 24 h, Library stock concentration: 80 uM
[4] = measured here: cell number at 24 h, Library stock concentration: 400 uM
[5] = measured here: cell number at 24 h, Library stock concentration: 2 mM
[6] = measured here: cell number at 24 h, Library stock concentration: 3.33 mM
[7] = measured here: cell number at 24 h, Library stock concentration: 10 mM
[8] = measured here: cell number at 48 h, Library stock concentration: 80 uM
[9] = measured here: cell number at 48 h, Library stock concentration: 400 uM
[10] = measured here: cell number at 48 h, Library stock concentration: 2 mM
[11] = measured here: cell number at 48 h, Library stock concentration: 3.33 mM
[12] = measured here: cell number at 48 h, Library stock concentration: 10 mM
[13] = Library stock concentration: 80 uM
[14] = Library stock concentration: 400 uM
[15] = Library stock concentration: 2 mM
[16] = Library stock concentration: 3.33 mM
[17] = Library stock concentration: 10 mM
[18] = measured here: p53 positive nuclei at 24 h, Library stock concentration: 80 uM
[19] = measured here: p53 positive nuclei at 24 h, Library stock concentration: 400 uM
[20] = measured here: p53 positive nuclei at 24 h, Library stock concentration: 2 mM
[21] = measured here: p53 positive nuclei at 24 h, Library stock concentration: 3.33 mM
[22] = measured here: p53 positive nuclei at 24 h, Library stock concentration: 10 mM
[23] = measured here: cell number at 24 h, concentration not given here
[24] = measured here: cell number at 48 h, concentration not given here
[25] = measured here: p53 positive nuclei at 24 h, concentration not given here

## CC(C)N(CCCNC(=O)Nc1ccc(C(C)(C)C)cc1)CC1OC(n2cc(Br)c3c(N)ncnc32)C(O)C1O (stereo unspecified)
[1]; [3]
  nuclei count, normalised: 105%
[1]; [4]
  nuclei count, normalised: 101%
[1]; [5]
  nuclei count, normalised: 103%
[1]; [6]
  nuclei count, normalised: 115%
[1]; [7]
  nuclei count, normalised: 101%
[1]; [8]
  nuclei count, normalised: 98.8%
[1]; [9]
  nuclei count, normalised: 96.7%
[1]; [10]
  nuclei count, normalised: 94.7%
[1]; [11]
  nuclei count, normalised: 110%
[1]; [12]
  nuclei count, normalised: 99.9%
[2]; [13]
  p53-positive nuclei, normalised: -0.0631% (inactive)
[2]; [14]
  p53-positive nuclei, normalised: 0.111% (inactive)
[2]; [15]
  p53-positive nuclei, normalised: 0.291% (inactive)
[2]; [16]
  p53-positive nuclei, normalised: -0.109% (inactive)
[2]; [17]
  p53-positive nuclei, normalised: 0.13% (inactive)
[2]; [18]
  p53-positive nuclei, normalised: -0.167%
[2]; [19]
  p53-positive nuclei, normalised: 0.0144%
[2]; [20]
  p53-positive nuclei, normalised: -0.162%
[2]; [21]
  p53-positive nuclei, normalised: -0.283%
[2]; [22]
  p53-positive nuclei, normalised: -0.163%

## CCCC1CC(C(=O)NC(C(C)O)[C@@H]2OC(SC)C(O)C(O)C2O)N(C)C1 (stereo partly specified)
[1]; [6]
  nuclei count, normalised: 101%
[1]; [11]
  nuclei count, normalised: 102%
[2]; [16]
  p53-positive nuclei, normalised: -0.245% (inactive)
[2]; [21]
  p53-positive nuclei, normalised: -0.267%

## N#CSc1cc(SC#N)c(N)nc1N
[1]; measured here: cell number at 24 h, Library stock concentration: 500 nM
  nuclei count, normalised: 108%
[1]; measured here: cell number at 24 h, Library stock concentration: 1.5 uM
  nuclei count, normalised: 116%
[1]; measured here: cell number at 24 h, Library stock concentration: 4.6 uM
  nuclei count, normalised: 121%
[1]; measured here: cell number at 24 h, Library stock concentration: 13.7 uM
  nuclei count, normalised: 119%
[1]; measured here: cell number at 24 h, Library stock concentration: 41 uM
  nuclei count, normalised: 107%
[1]; measured here: cell number at 24 h, Library stock concentration: 123 uM
  nuclei count, normalised: 114%
[1]; measured here: cell number at 24 h, Library stock concentration: 370 uM
  nuclei count, normalised: 114%
[1]; measured here: cell number at 24 h, Library stock concentration: 1.111 mM
  nuclei count, normalised: 107%
[1]; [6]
  nuclei count, normalised: 97.4%
[1]; measured here: cell number at 24 h, Library stock concentration: 3.333 mM
  nuclei count, normalised: 84.8%
[1]; [7]
  nuclei count, normalised: 45.2%
[1]; measured here: cell number at 48 h, Library stock concentration: 500 nM
  nuclei count, normalised: 108%
[1]; measured here: cell number at 48 h, Library stock concentration: 1.5 uM
  nuclei count, normalised: 111%
[1]; measured here: cell number at 48 h, Library stock concentration: 4.6 uM
  nuclei count, normalised: 118%
[1]; measured here: cell number at 48 h, Library stock concentration: 13.7 uM
  nuclei count, normalised: 113%
[1]; measured here: cell number at 48 h, Library stock concentration: 41 uM
  nuclei count, normalised: 108%
[1]; measured here: cell number at 48 h, Library stock concentration: 123 uM
  nuclei count, normalised: 113%
[1]; measured here: cell number at 48 h, Library stock concentration: 370 uM
  nuclei count, normalised: 74.3%
[1]; measured here: cell number at 48 h, Library stock concentration: 1.111 mM
  nuclei count, normalised: 74.4%
[1]; [11]
  nuclei count, normalised: 103%
[1]; measured here: cell number at 48 h, Library stock concentration: 3.333 mM
  nuclei count, normalised: 62.1%
[1]; [12]
  nuclei count, normalised: 21.8%
[2]; Library stock concentration: 500 nM
  p53-positive nuclei, normalised: 0.137% (inactive)
[2]; Library stock concentration: 1.5 uM
  p53-positive nuclei, normalised: -0.0213% (inactive)
[2]; Library stock concentration: 4.6 uM
  p53-positive nuclei, normalised: -0.102% (inactive)
[2]; Library stock concentration: 13.7 uM
  p53-positive nuclei, normalised: 0.047% (inactive)
[2]; Library stock concentration: 41 uM
  p53-positive nuclei, normalised: 0.227% (inactive)
[2]; Library stock concentration: 123 uM
  p53-positive nuclei, normalised: -0.098% (inactive)
[2]; Library stock concentration: 370 uM
  p53-positive nuclei, normalised: 0.164% (inactive)
[2]; Library stock concentration: 1.111 mM
  p53-positive nuclei, normalised: 0.121% (inactive)
[2]; [16]
  p53-positive nuclei, normalised: 0.00985% (inactive)
[2]; Library stock concentration: 3.333 mM
  p53-positive nuclei, normalised: 0.39% (inactive)
[2]; [17]
  p53-positive nuclei, normalised: 46.6% (active)
[2]; measured here: p53 positive nuclei at 24 h, Library stock concentration: 500 nM
  p53-positive nuclei, normalised: 0.00877%
[2]; measured here: p53 positive nuclei at 24 h, Library stock concentration: 1.5 uM
  p53-positive nuclei, normalised: -0.00152%
[2]; measured here: p53 positive nuclei at 24 h, Library stock concentration: 4.6 uM
  p53-positive nuclei, normalised: 0.0386%
[2]; measured here: p53 positive nuclei at 24 h, Library stock concentration: 13.7 uM
  p53-positive nuclei, normalised: -0.00721%
[2]; measured here: p53 positive nuclei at 24 h, Library stock concentration: 41 uM
  p53-positive nuclei, normalised: 0.497%
[2]; measured here: p53 positive nuclei at 24 h, Library stock concentration: 123 uM
  p53-positive nuclei, normalised: 0.0549%
[2]; measured here: p53 positive nuclei at 24 h, Library stock concentration: 370 uM
  p53-positive nuclei, normalised: -0.0579%
[2]; measured here: p53 positive nuclei at 24 h, Library stock concentration: 1.111 mM
  p53-positive nuclei, normalised: 0.00745%
[2]; [21]
  p53-positive nuclei, normalised: -0.237%
[2]; measured here: p53 positive nuclei at 24 h, Library stock concentration: 3.333 mM
  p53-positive nuclei, normalised: 0.112%
[2]; [22]
  p53-positive nuclei, normalised: 76.7%

## CC/C=C\C/C=C\C/C=C\C/C=C\C/C=C\CCCCCC(=O)O
[1]; [23]
  nuclei count, normalised: 100%
[1]; [24]
  nuclei count, normalised: 102%
[2]; concentration not given here
  p53-positive nuclei, normalised: 0.209% (inactive)
[2]; [25]
  p53-positive nuclei, normalised: -0.0279%

## CC(Oc1ccc2c(c1)OCO2)C(=O)N(Cc1nccn1C)C(C)C (stereo unspecified)
[1]; [23]
  nuclei count, normalised: 101%
[1]; [24]
  nuclei count, normalised: 109%
[2]; concentration not given here
  p53-positive nuclei, normalised: -0.128% (inactive)
[2]; [25]
  p53-positive nuclei, normalised: 0.148%

## CCCCc1ccc(N=CNO)c(C)c1
[1]; [3]
  nuclei count, normalised: 102%
[1]; [4]
  nuclei count, normalised: 87.8%
[1]; [5]
  nuclei count, normalised: 104%
[1]; [7]
  nuclei count, normalised: 97.5%
[1]; [23]
  nuclei count, normalised: 112%
[1]; [8]
  nuclei count, normalised: 102%
[1]; [9]
  nuclei count, normalised: 96.8%
[1]; [10]
  nuclei count, normalised: 107%
[1]; [12]
  nuclei count, normalised: 103%
[1]; [24]
  nuclei count, normalised: 114%
[2]; [13]
  p53-positive nuclei, normalised: -0.0421% (inactive)
[2]; [14]
  p53-positive nuclei, normalised: -0.0681% (inactive)
[2]; [15]
  p53-positive nuclei, normalised: -0.128% (inactive)
[2]; [17]
  p53-positive nuclei, normalised: -0.158% (inactive)
[2]; concentration not given here
  p53-positive nuclei, normalised: -0.0134% (inactive)
[2]; [18]
  p53-positive nuclei, normalised: -0.116%
[2]; [19]
  p53-positive nuclei, normalised: 0.0745%
[2]; [20]
  p53-positive nuclei, normalised: 0.0465%
[2]; [22]
  p53-positive nuclei, normalised: 0.123%
[2]; [25]
  p53-positive nuclei, normalised: -0.0878%

## O=C(Nc1ccccc1Br)NC1CCN(c2ccc(C(F)(F)F)cn2)C1 (stereo unspecified)
[1]; [6]
  nuclei count, normalised: 102%
[1]; [11]
  nuclei count, normalised: 96.3%
[2]; [16]
  p53-positive nuclei, normalised: -0.163% (inactive)
[2]; [21]
  p53-positive nuclei, normalised: -0.314%

## CCCCC/C=C\C/C=C\C/C=C\C/C=C\CCCC(=O)C(F)(F)F
[1]; [23]
  nuclei count, normalised: 108%
[1]; [24]
  nuclei count, normalised: 109%
[2]; concentration not given here
  p53-positive nuclei, normalised: -0.148% (inactive)
[2]; [25]
  p53-positive nuclei, normalised: -0.0854%

## Nc1ncn([C@@H]2O[C@@H](CO)[C@H](O)[C@@H]2O)c(=O)n1
[1]; [3]
  nuclei count, normalised: 122%
[1]; [4]
  nuclei count, normalised: 116%
[1]; [5]
  nuclei count, normalised: 110%
[1]; [7]
  nuclei count, normalised: 65.9%
[1]; [8]
  nuclei count, normalised: 122%
[1]; [9]
  nuclei count, normalised: 116%
[1]; [10]
  nuclei count, normalised: 111%
[1]; [12]
  nuclei count, normalised: 63.4%
[2]; [13]
  p53-positive nuclei, normalised: -0.241% (inactive)
[2]; [14]
  p53-positive nuclei, normalised: -0.762% (inactive)
[2]; [15]
  p53-positive nuclei, normalised: -0.515% (inactive)
[2]; [17]
  p53-positive nuclei, normalised: 0.325% (inactive)
[2]; [18]
  p53-positive nuclei, normalised: 1.31%
[2]; [19]
  p53-positive nuclei, normalised: -0.12%
[2]; [20]
  p53-positive nuclei, normalised: 0.0304%
[2]; [22]
  p53-positive nuclei, normalised: 0.106%

## CC(=O)NC(CC(C)C)C(=O)NC(CC(C)C)C(=O)NC(C=O)CCCN=C(N)N (stereo unspecified)
[1]; [3]
  nuclei count, normalised: 88.7%
[1]; [4]
  nuclei count, normalised: 87.3%
[1]; [5]
  nuclei count, normalised: 62.5%
[1]; [7]
  nuclei count, normalised: 67.4%
[1]; [8]
  nuclei count, normalised: 91.5%
[1]; [9]
  nuclei count, normalised: 90.5%
[1]; [10]
  nuclei count, normalised: 69%
[1]; [12]
  nuclei count, normalised: 72.9%
[2]; [13]
  p53-positive nuclei, normalised: 0.011% (inactive)
[2]; [14]
  p53-positive nuclei, normalised: -0.0354% (inactive)
[2]; [15]
  p53-positive nuclei, normalised: -0.0908% (inactive)
[2]; [17]
  p53-positive nuclei, normalised: -0.0909% (inactive)
[2]; [18]
  p53-positive nuclei, normalised: -0.0474%
[2]; [19]
  p53-positive nuclei, normalised: -0.0442%
[2]; [20]
  p53-positive nuclei, normalised: 0.0943%
[2]; [22]
  p53-positive nuclei, normalised: -0.12%
